The results in this text go back to the supplement of paper PMC6522484.

± gives the standard deviation of the averaged measurements.

Assay [1] has as its system DLD1. Nature of the assay: cell viability (CellTiter-Glo) relative to plate median (fraction of plate median); higher = more viable cells. The note with it: 5 µM; treatment time 24 h; reporter: 7TFP. In outline: (§1)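 Colorectal cancer cell lines stably carrying lentiviral TCF/Wnt firefly luciferase reporters (7TFP or TCF4/Wnt) were plated in 384-well plates and, 24 h later, given library compounds at a final 5 µM for 24 h. Firefly luciferase or CellTiterGlo luminescence was read on parallel plates with a Tecan F500 reader. Each well's signal was normalised to the plate median in webcellHTS2 (additive, without log transformation). Values are the mean of two independent replicates.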
On the technique in general: In ATP-based viability assays light output follows the ATP content of the culture.

The next assay deals with HCT116. The assay is described as above. The note with it: 5 µM; treatment time 24 h; reporter: TCF4/Wnt. The procedure, abridged: as §1
Assay [2] deals with SW480. Described as above. As to conditions: 5 µM; treatment time 24 h; reporter: 7TFP. In outline: as §1
Assay [3] has as its system DLD1. Nature of the assay: TCF/Wnt firefly luciferase reporter signal relative to plate median (fraction of plate median); higher = higher Wnt reporter signal. The note with it: 5 µM; treatment time 24 h; reporter: 7TFP. The procedure, abridged: as §1
In general terms: Reporter assays use an easily measured gene product as a stand-in for the process of interest.

The subject of assay [4] is SW480. The description is as above. As to conditions: 5 µM; treatment time 24 h; reporter: 7TFP. In outline:
as §1

For the molecule `O=c1cccc2ccc(O)c(O)c2c1O`, the cell viability in the assay on DLD1 [1] was 0.975 ± 0.012; with HCT116 it was 0.994 ± 0.11; with SW480 [2] it was 0.966 ± 0.033. The “TCF/Wnt firefly luciferase reporter signal” value was 0.994 ± 0.079 with DLD1 [3] and 1.06 ± 0.042 in the assay on SW480 [4].
The corresponding values for `CN(C)CCc1c[nH]c2ccc(CS(=O)(=O)N3CCCC3)cc12` are 0.875 ± 0.04, 0.929 ± 0.088, 0.999 ± 0.086, 1.17 ± 0.035 and 1.06 ± 0.088.
For the molecule `COc1cc2nc(N3CCN(C(=O)c4ccco4)CC3)nc(N)c2cc1OC`, the cell viability with DLD1 [1] was found to be 1.01 ± 0.097; in the assay on HCT116, 1.02 ± 0.036; with SW480 [2], 1.01 ± 0.018. Moreover, the “TCF/Wnt firefly luciferase reporter signal” value was 1.11 ± 0.014 in the assay on DLD1 [3] and 1.09 ± 0.028 in the assay with SW480 [4].
Taken in the same sequence, the figures for `O=c1cc(-c2ccccc2O)oc2cc(O)ccc12` were 1.01 ± 0.069, 1.02 ± 0.094, 0.976 ± 0.025, 1.17 ± 0.042 and 1.23 ± 0.085.
`CC(=O)c1cc2c(cc1O)OC(C)(C)C=C2`: the cell viability was 1.09 ± 0.099 in the assay with DLD1 [1], 1 ± 0.011 with HCT116 and 1.03 ± 0.014 in the assay with SW480 [2]. Also, the figures for the “TCF/Wnt firefly luciferase reporter signal” value in the assay on DLD1 [3] and with SW480 [4] were 0.99 ± 0.057 and 1.01 ± 0.023, respectively.
Turning to `CC(C)NCC(O)COc1cccc2ccccc12` (stereo not given), the cell viability amounted to 0.927 ± 0.16 in the assay on DLD1 [1], 0.997 ± 0.047 in the assay with HCT116 and 1.03 ± 0.044 with SW480 [2]. Further, the “TCF/Wnt firefly luciferase reporter signal” value with DLD1 [3] came out at 1.01 ± 0.044; with SW480 [4] it was 0.9935 ± 0.0092.
For `COc1ccc(-c2oc3cc(O[C@@H]4O[C@H](CO)[C@@H](O)[C@H](O)[C@H]4O)c(OC)c(O)c3c(=O)c2OC)cc1O`, the cell viability in the assay with DLD1 [1] was 1.05 ± 0.057; in the assay with HCT116 it was 1.19 ± 0.17; in the assay on SW480 [2], 1. The “TCF/Wnt firefly luciferase reporter signal” value with DLD1 [3] is 1.05 ± 0.035; in the assay on SW480 [4], 1.02 ± 0.11.
The corresponding values for `CCN[C@@H]1C[C@H](N)[C@@H](O[C@H]2OC(CN)=CC[C@H]2N)[C@H](O)[C@H]1O[C@H]1OC[C@](C)(O)[C@H](NC)[C@H]1O` are 0.992 ± 0.026, 0.903 ± 0.052, 0.978 ± 0.025, 0.906 ± 0.15 and 0.953 ± 0.021.
As for `CC1=C(C(=O)O)N2C(=O)[C@@H](NC(=O)[C@H](N)c3ccc(O)cc3)[C@H]2SC1`, the cell viability came to 0.977 ± 0.016 in the assay on DLD1 [1], 0.956 ± 0.063 with HCT116 and 0.949 ± 0.086 in the assay on SW480 [2]. In addition, the “TCF/Wnt firefly luciferase reporter signal” value with DLD1 [3] was determined as 0.907 ± 0.14; in the assay on SW480 [4] it was 0.918 ± 0.13.
The corresponding values for `Nc1ccc(S(=O)(=O)Nc2ccc(Cl)nn2)cc1` are 1.06 ± 0.096, 1.03 ± 0.035, 1.08 ± 0.05, 0.954 ± 0.028 and 1.09 ± 0.042.
Turning to `O=C1NCC(=O)N2CCCC12` (stereo not given) [Cyclo(glycylprolyl)], the cell viability stood at 0.941 ± 0.037 in the assay with DLD1 [1], 0.9365 ± 0.005 with HCT116 and 0.959 ± 0.016 in the assay on SW480 [2]. The figures for the “TCF/Wnt firefly luciferase reporter signal” value with DLD1 [3] and in the assay on SW480 [4] were 1.2 ± 0.085 and 0.978 ± 0.073, respectively.
In the case of `CC(C)Cn1c(=O)n(C)c(=O)c2nc[nH]c21`, the cell viability with DLD1 [1] is 0.956 ± 0.048; with HCT116, 1.04 ± 0.05; in the assay with SW480 [2] it was 0.9585 ± 0.0092. Besides, the results for the “TCF/Wnt firefly luciferase reporter signal” value with DLD1 [3] and in the assay with SW480 [4] were 0.972 ± 0.054 and 0.987 ± 0.018, respectively.
Turning to `NC(=O)NC(=O)Cc1ccccc1`, the cell viability is 1.02 ± 0.014 with DLD1 [1], 1.16 ± 0.035 in the assay on HCT116 and 1.02 ± 0.037 in the assay on SW480 [2]. In addition, the “TCF/Wnt firefly luciferase reporter signal” value in the assay with DLD1 [3] came to 1.12 ± 0.064; in the assay with SW480 [4], 0.94 ± 0.08.
With `CS(=O)(=O)CCCCN=C=S`, the cell viability in the assay on DLD1 [1] was 0.722 ± 0.18; with HCT116, 0.8885 ± 0.00071; in the assay with SW480 [2], 0.83 ± 0.03. In addition, the “TCF/Wnt firefly luciferase reporter signal” value amounted to 0.83 ± 0.067 in the assay on DLD1 [3] and 0.867 ± 0.12 in the assay on SW480 [4].
For `O=c1cc(CO)occ1O` [Kojic acid (Biofocus)], the cell viability in the assay on DLD1 [1] amounted to 0.943 ± 0.08; with HCT116 it was 1.02 ± 0.083; with SW480 [2], 0.994 ± 0.093. In addition, the “TCF/Wnt firefly luciferase reporter signal” value in the assay with DLD1 [3] is 1.21 ± 0.13; in the assay on SW480 [4], 1.12 ± 0.035.
The corresponding values for `COc1cc2ccc(=O)oc2c(OC)c1OC` are 1.05 ± 0.075, 1.05 ± 0.064, 1.025 ± 0.0071, 0.993 ± 0.081 and 0.931 ± 0.045.
As for `Cn1cnc([N+](=O)[O-])c1Sc1ncnc2[nH]cnc12`, the values for the cell viability in the assay with DLD1 [1], in the assay on HCT116 and with SW480 [2] were 0.95 ± 0.018, 1.02 ± 0.054 and 1.13 ± 0.057, respectively. Further, the “TCF/Wnt firefly luciferase reporter signal” value with DLD1 [3] is 1.03 ± 0.078; in the assay on SW480 [4], 0.965 ± 0.034.
Taken in the same sequence, the figures for `CC(=O)N(O)CCCCCNC(=O)CCC(=O)N(O)CCCCCNC(=O)CCC(=O)N(O)CCCCCN` were 0.987 ± 0.015, 0.95 ± 0.032, 0.89 ± 0.073, 0.869 ± 0.067 and 1.06 ± 0.021.
For `CC(C(=O)O)c1ccc2c(c1)[nH]c1ccc(Cl)cc12` (stereo not given), the cell viability in the assay with DLD1 [1] stood at 1.02 ± 0.063; with HCT116 it was 1.03 ± 0.061; in the assay with SW480 [2], 0.968 ± 0.0071. In addition, the “TCF/Wnt firefly luciferase reporter signal” value with DLD1 [3] amounted to 1.04 ± 0.042; with SW480 [4], 1.09 ± 0.021.
Take `CC(C)CCC[C@@H](C)[C@H]1CC[C@H]2[C@@H]3CC=C4C[C@@H](O)CC[C@]4(C)[C@H]3CC[C@]12C`: the figures for the cell viability in the assay with DLD1 [1], with HCT116 and with SW480 [2] were 1.03 ± 0.067, 1 ± 0.11 and 1.015 ± 0.0071, respectively. Besides, the “TCF/Wnt firefly luciferase reporter signal” value is 1.05 ± 0.081 in the assay on DLD1 [3] and 1.04 ± 0.042 in the assay on SW480 [4].
Turning to `O=C(Cc1ccccc1)NO`, the cell viability in the assay with DLD1 [1] turned out to be 1.03 ± 0.028; in the assay on HCT116 it was 0.878 ± 0.13; in the assay with SW480 [2] it was 1 ± 0.027. Besides, the “TCF/Wnt firefly luciferase reporter signal” value with DLD1 [3] was 0.789 ± 0.064; in the assay on SW480 [4], 0.869 ± 0.014.
Regarding `CCCCCCc1ccc(O)cc1O.Nc1c2ccccc2nc2ccccc12`, the cell viability with DLD1 [1] was 1.03 ± 0.056; in the assay with HCT116 it was 0.829 ± 0.0071; with SW480 [2], 1.1 ± 0.057. In addition, the “TCF/Wnt firefly luciferase reporter signal” value with DLD1 [3] is 1.98 ± 0.34; in the assay with SW480 [4] it was 0.848 ± 0.045.
For the molecule `C=C1c2cccc(O)c2C(=O)C2=C(O)[C@]3(O)C(=O)C(C(N)=O)=C(O)[C@@H](N(C)C)[C@@H]3[C@@H](O)[C@H]12`, the cell viability was found to be 0.968 ± 0.0014 in the assay with DLD1 [1], 0.928 ± 0.13 in the assay with HCT116 and 0.969 ± 0.073 in the assay with SW480 [2]. For the same molecule, the “TCF/Wnt firefly luciferase reporter signal” value was found to be 1.06 ± 0.26 with DLD1 [3] and 1.11 ± 0.064 in the assay with SW480 [4].
As for `O=c1c(O)c(-c2ccc(O)c(O)c2)oc2c(O[C@@H]3O[C@H](CO)[C@@H](O)[C@H](O)[C@H]3O)c(O)cc(O)c12`, the cell viability was determined as 0.99 ± 0.057 in the assay on DLD1 [1], 0.905 ± 0.22 in the assay on HCT116 and 0.976 ± 0.033 in the assay on SW480 [2]. The “TCF/Wnt firefly luciferase reporter signal” value with DLD1 [3] came out at 1.1 ± 0.078; in the assay on SW480 [4], 0.997 ± 0.061.
The corresponding values for `CC(C)Oc1ccc2c(=O)c(-c3ccccc3)coc2c1` are 0.972 ± 0.013, 1.05 ± 0.083, 1.01 ± 0.021, 1.24 ± 0.21 and 0.949 ± 0.34.
Turning to `COC(=O)CC1C(C)(C)C(OC(C)=O)[C@@H]2[C@@H](OC(C)=O)[C@]34O[C@@]2(O)[C@]1(C)C3CC[C@]1(C)C4=CC(=O)O[C@H]1c1ccoc1` (stereo not given in full), the figures for the cell viability in the assay on DLD1 [1], in the assay with HCT116 and in the assay with SW480 [2] were 1.02 ± 0.11, 1.02 ± 0.098 and 1.04, respectively. Moreover, the “TCF/Wnt firefly luciferase reporter signal” value stood at 1.01 ± 0.061 with DLD1 [3] and 0.992 ± 0.026 with SW480 [4].
Consider `CC1=CC(=O)[C@H]2C(C)(C)CCC[C@]2(C)[C@@]1(O)CCc1ccoc1`, for which the cell viability in the assay with DLD1 [1] was 0.976 ± 0.016; in the assay with HCT116, 1.07 ± 0.15; with SW480 [2], 0.998 ± 0.018. The “TCF/Wnt firefly luciferase reporter signal” value in the assay with DLD1 [3] was 1.1 ± 0.099; with SW480 [4], 0.95 ± 0.043.
On to `OCCN1C[C@H](O)[C@@H](O)[C@H](O)[C@H]1CO`, for which the cell viability worked out at 0.86 ± 0.15 with DLD1 [1], 0.957 ± 0.19 in the assay on HCT116 and 0.97 ± 0.025 with SW480 [2]. Also, the “TCF/Wnt firefly luciferase reporter signal” value in the assay on DLD1 [3] stood at 0.954 ± 0.11; with SW480 [4] it was 0.988 ± 0.06.
Taken in the same sequence, the figures for `COC(=O)[C@@]1(C)CCC[C@]2(C)c3ccc(O)c(C(C)C)c3CCC12` (stereo not given in full) were 1.03 ± 0.028, 0.982 ± 0.096, 1.03 ± 0.028, 0.892 ± 0.046 and 0.88 ± 0.049.
As for `N=c1ccn2c(n1)O[C@H]1[C@H](O)[C@@H](CO)O[C@H]12`, the values for the cell viability in the assay with DLD1 [1], in the assay on HCT116 and in the assay with SW480 [2] were 1.16 ± 0.078, 0.942 ± 0.034 and 1.15 ± 0.028, respectively. Also, the entries for the “TCF/Wnt firefly luciferase reporter signal” value in the assay with DLD1 [3] and in the assay with SW480 [4] were 1.08 ± 0.11 and 1.1, respectively.
